# Records with an inconclusive call do not appear. A call without a number means that no potency is given here. Values without a mark were called inactive. The source made the active and inactive calls. Unless noted, the call rests on the fitted dose curve; in most records, active means well fitted curve in the direction sought with a large enough effect in the repeat runs; inconclusive means weak or mixed curves; inactive means no such curve, though single readings can be large; an effect the other way counts as inactive or inconclusive.
# Legend:
# [1] = qHTS assay to identify aromatase inhibitors - cell viability counter screen (AID 743084);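 further: cells stimulated with testosterone during compound exposure; nearly all actives have a fitted effect of over 55% in size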
# [2] = qHTS assay to identify small molecule that activate the aryl hydrocarbon receptor (AhR) signaling pathway - cell viability counter screen (AID 743086);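 further: HepG2 liver cells carrying the AhR DRE luciferase reporter; series mostly up to about 70 µM; nearly all actives have a fitted effect of over 45% in size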
# Procedure, shortened: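 HepG2-AhR-luc (HG2L7.5c1) cells, 4000/well, were preincubated 5 h at 37C, exposed to compound in qHTS format for 24 hr at 37C, then given CellTiter-Fluor for 30 min; viability was read as fluorescence in the reporter wells.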
# [3] = molecular target: Peroxisome proliferator-activated receptor gamma (Homo sapiens) (UniProt P37231); assay: qHTS assay to identify small molecule agonists of the peroxisome proliferator-activated receptor gamma (PPARg) signaling pathway (AID 743094; active means well fitted activation curve with a large enough effect in the signal ratio in the repeat runs, not every such curve was filed as active; the % refers to the signal ratio)
# Peroxisome proliferator-activated receptor gamma (Homo sapiens), sequence (P37231 whole entry, looked up): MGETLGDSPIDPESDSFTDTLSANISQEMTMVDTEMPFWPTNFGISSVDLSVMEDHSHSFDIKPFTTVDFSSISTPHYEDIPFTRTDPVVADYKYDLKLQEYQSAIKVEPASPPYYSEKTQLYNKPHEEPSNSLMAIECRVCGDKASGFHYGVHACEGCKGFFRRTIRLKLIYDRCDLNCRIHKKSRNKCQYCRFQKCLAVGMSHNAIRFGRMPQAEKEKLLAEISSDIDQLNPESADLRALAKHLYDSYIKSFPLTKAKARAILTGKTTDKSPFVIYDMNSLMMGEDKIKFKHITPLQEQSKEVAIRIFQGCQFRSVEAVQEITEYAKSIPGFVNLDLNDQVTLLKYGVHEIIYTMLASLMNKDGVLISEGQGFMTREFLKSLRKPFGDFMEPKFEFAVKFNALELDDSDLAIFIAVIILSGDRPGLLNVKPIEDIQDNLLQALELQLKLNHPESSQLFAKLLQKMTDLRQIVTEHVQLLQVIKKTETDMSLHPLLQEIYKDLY
# Procedure, shortened: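 Agonist activity was taken from a beta-lactamase reporter (FRET substrate, 1 h at room temperature) in HEK293H cells carrying a PPARg UAS-bla construct. Compounds in DMSO were incubated 17 h at 37C after a 5 h cell pre-incubation.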
# [4] = molecular target: Peroxisome proliferator-activated receptor gamma (Homo sapiens) (UniProt P37231); assay: qHTS assay to identify small molecule antagonists of the peroxisome proliferator-activated receptor gamma (PPARg) signaling pathway (AID 743191; calls by dose curve; further: series mostly up to about 63 µM; nearly all actives have a fitted effect of over 30% in size)
# Procedure, shortened: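 GeneBLAzer PPARg UAS-bla HEK293H cells carrying a UAS-driven beta-lactamase reporter were plated at 3000 cells/well, preincubated 5 h at 37C, then given compound for 17 h at 37C; LiveBLAzer B/G FRET substrate was read after 1 h at room temperature.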
# [5] = qHTS assay to identify small molecule antagonists of the peroxisome proliferator-activated receptor gamma (PPARg) signaling pathway - cell viability counter screen (AID 743194); further: nearly all actives have a fitted effect of over 55% in size
# Procedure, shortened: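 PPARg-UAS-bla HEK293H cells were plated, rested 5 h at 37 C, then treated with compounds plus rosiglitazone (50 nM final) for 17 h at 37 C; viability was then read by CellTiter-Glo luminescence after 30 min at room temperature.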
# [6] = qHTS assay for small molecule agonists of the antioxidant response element (ARE) signaling pathway (AID 743202; active means well fitted activation curve with a large enough effect in the signal ratio in the repeat runs, not every such curve was filed as active; the % refers to the signal ratio; further: potency means the concentration at half of the fitted maximal effect)
# Procedure, shortened: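 Steps: seed ARE-bla HepG2 cells (2,000/well); incubate 5 h at 37 C; add compounds by pin tool; incubate 16 h at 37 C; add FRET substrate; read fluorescence after 2 h at RT.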
# [7] = qHTS assay for small molecule agonists of the antioxidant response element (ARE) signaling pathway - cell viability counter screen (AID 743203; calls by dose curve; further: nearly all actives have a fitted effect of over 55% in size)
# Procedure, shortened: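 Viability counter screen: CellTiter-Glo luminescence, read after 30 min at room temperature, in ARE-bla HepG2 wells. Compound exposure lasted 16 h at 37C/5% CO2, following a 5 h pre-incubation of the cells after plating.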
# [8] = qHTS assay for small molecule activators of the heat shock response signaling pathway - cell viability counter screen (AID 743209); further: nearly all actives have a fitted effect of over 50% in size
# Procedure, shortened: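 Cytotoxicity counter screen run in the same wells as the heat-shock bla reporter assay: HeLa HSE-bla cells, 5 h compound exposure at 37 C, viability read by CellTiter-Glo luminescence.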
# [9] = qHTS assay for small molecule activators of the heat shock response signaling pathway (AID 743210; active means well fitted activation curve with a large enough effect in the signal ratio in the repeat runs, with a control signal flat, not every such curve was filed as active; the % refers to the signal ratio;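 further: HeLa cells with beta-lactamase reporter driven by heat shock elements; series mostly up to about 63 µM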)
# Procedure, shortened: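 Activation of heat shock element-controlled beta-lactamase expression is measured in HeLa cells by LiveBLAzer FRET fluorescence, with compound exposure lasting 5 h at 37 C and substrate loading 2.5 h at room temperature.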
# [10] = molecular target: Aryl hydrocarbon receptor (Homo sapiens) (UniProt P35869); assay: qHTS assay to identify small molecule that activate the aryl hydrocarbon receptor (AhR) signaling pathway (AID 743085); further: nearly all actives have a fitted effect of over 15% in size; further: potency means the concentration at half of the fitted maximal effect;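 on activation: HG2L7.5c1 human HepG2 liver cells with stably integrated DRE-driven firefly reporter; series mostly up to about 70 µM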
# Aryl hydrocarbon receptor (Homo sapiens), sequence (P35869 whole entry, looked up): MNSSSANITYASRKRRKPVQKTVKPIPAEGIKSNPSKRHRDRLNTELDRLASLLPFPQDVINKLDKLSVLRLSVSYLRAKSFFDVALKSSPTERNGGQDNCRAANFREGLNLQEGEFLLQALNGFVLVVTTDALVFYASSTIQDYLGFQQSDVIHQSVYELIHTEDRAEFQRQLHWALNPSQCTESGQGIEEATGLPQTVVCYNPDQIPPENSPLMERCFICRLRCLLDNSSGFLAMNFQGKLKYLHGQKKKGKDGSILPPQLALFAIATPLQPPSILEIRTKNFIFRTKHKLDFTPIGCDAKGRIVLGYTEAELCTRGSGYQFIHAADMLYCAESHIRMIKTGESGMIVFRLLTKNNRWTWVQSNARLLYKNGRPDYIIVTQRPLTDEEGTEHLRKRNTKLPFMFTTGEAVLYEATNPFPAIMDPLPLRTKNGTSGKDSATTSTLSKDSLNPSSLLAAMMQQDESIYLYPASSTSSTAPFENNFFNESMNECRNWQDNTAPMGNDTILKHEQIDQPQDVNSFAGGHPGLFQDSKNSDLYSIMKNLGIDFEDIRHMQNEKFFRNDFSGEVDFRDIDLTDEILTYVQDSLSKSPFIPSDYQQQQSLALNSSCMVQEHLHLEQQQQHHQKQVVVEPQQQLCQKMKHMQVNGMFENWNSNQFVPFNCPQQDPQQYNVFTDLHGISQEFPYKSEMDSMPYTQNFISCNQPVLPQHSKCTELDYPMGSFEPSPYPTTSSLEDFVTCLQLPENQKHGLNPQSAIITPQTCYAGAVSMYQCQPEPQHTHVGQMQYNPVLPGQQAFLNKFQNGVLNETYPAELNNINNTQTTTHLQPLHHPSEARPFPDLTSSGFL
# Procedure, shortened: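 Stably transfected human liver carcinoma cells (HG2L7.5c1; 20 DRE-firefly luciferase) were incubated 5 h, dosed, and kept 24 h at 37C. Agonism was scored from increased luciferase luminescence.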
smiles,measurement,setting,value
Cc1ccc([N+](=O)[O-])c(N)c1,Potency,[1],inactive
same,outcome,[2],inactive
same,Potency,[3],inactive
same,Potency,[4],inactive
same,Potency,[5],inactive
same,Potency,[6],inactive
same,Potency,[7],inactive
same,outcome,[8],inactive
same,Potency,[9],inactive
CO[C@@]1(NC(=O)CSCC#N)C(=O)N2C(C(=O)O)=C(CSc3nnnn3C)CS[C@@H]21,Potency,[1],inactive
same,outcome,[2],inactive
same,Potency,[3],inactive
same,Potency,[4],inactive
same,Potency,[5],inactive
same,Potency,[6],inactive
same,Potency,[7],inactive
same,outcome,[8],inactive
same,Potency,[9],inactive
NNS(=O)(=O)c1ccc(Oc2ccc(S(=O)(=O)NN)cc2)cc1,Potency,[1],inactive
same,outcome,[2],inactive
same,Potency,[3],inactive
same,Potency,[4],inactive
same,Potency,[5],inactive
same,Potency,[6],inactive
same,outcome,[8],inactive
same,Potency,[9],inactive
O=C(O)c1cccc(Cl)c1Cl,Potency,[1],inactive
same,outcome,[2],inactive
same,Potency,[3],inactive
same,Potency,[4],inactive
same,Potency,[5],inactive
same,Potency,[6],inactive
same,Potency,[7],inactive
same,outcome,[8],inactive
CCN(CC)CCNC(=O)COc1ccc(Cl)cc1,Potency,[1],inactive
same,outcome,[2],inactive
same,Potency,[3],inactive
same,Potency,[4],inactive
same,Potency,[5],inactive
same,Potency,[6],inactive
same,Potency,[7],inactive
same,outcome,[8],inactive
same,Potency,[9],inactive
O=C(O[C@@H](C(=O)O)[C@@H](OC(=O)c1ccccc1)C(=O)O)c1ccccc1,Potency,[1],inactive
same,outcome,[2],inactive
same,Potency,[3],inactive
same,Potency,[5],inactive
same,Potency,[6],inactive
same,Potency,[7],inactive
same,outcome,[8],inactive
same,Potency,[9],inactive
CCc1cc(Cl)c(OC)c(C(=O)NC[C@@H]2CCCN2CC)c1O,Potency,[1],inactive
same,Potency,[10],inactive
same,Potency,[3],inactive
same,Potency,[5],inactive
same,Potency,[6],inactive
same,Potency,[7],inactive
same,outcome,[8],inactive
same,Potency,[9],inactive
CCCCN1C[C@H](O)[C@@H](O)[C@H](O)[C@H]1CO,Potency,[1],inactive
same,outcome,[2],inactive
same,Potency,[3],inactive
same,Potency,[5],inactive
same,Potency,[6],inactive
same,Potency,[7],inactive
same,outcome,[8],inactive
CCc1nnc(NS(=O)(=O)c2ccc(N)cc2)s1,Potency,[1],inactive
same,outcome,[2],inactive
same,Potency,[3],inactive
same,Potency,[5],inactive
same,Potency,[6],inactive
same,Potency,[7],inactive
same,outcome,[8],inactive
same,Potency,[9],inactive
OCC(CBr)(CBr)CBr,Potency,[1],inactive
same,outcome,[2],inactive
same,Potency,[3],inactive
same,Potency,[4],inactive
same,Potency,[7],inactive
same,outcome,[8],inactive
same,Potency,[9],inactive
OCCN(CCO)c1ccccc1,Potency,[1],inactive
same,Potency,[10],inactive
same,Potency,[3],inactive
same,Potency,[5],inactive
same,Potency,[6],inactive
same,Potency,[7],inactive
same,outcome,[8],inactive
same,Potency,[9],inactive
COc1ccc2nc(NC(=O)Nc3ccccc3)sc2c1,Potency,[1],inactive
same,outcome,[2],inactive
same,Potency,[3],inactive
same,Potency,[4],inactive
same,Potency,[5],inactive
same,Potency,[7],inactive
same,outcome,[8],inactive
CCCNC(C)C(=O)Nc1c(C)csc1C(=O)OC (stereo not drawn),Potency,[1],inactive
same,outcome,[2],inactive
same,Potency,[3],inactive
same,Potency,[4],inactive
same,Potency,[5],inactive
same,Potency,[6],inactive
same,Potency,[7],inactive
same,outcome,[8],inactive
same,Potency,[9],inactive
CCNCCO,Potency,[1],inactive
same,outcome,[2],inactive
same,Potency,[3],inactive
same,Potency,[5],inactive
same,Potency,[6],inactive
same,Potency,[7],inactive
same,outcome,[8],inactive
same,Potency,[9],inactive
CCCCC(CC)COC(=O)COc1cc(Cl)c(Cl)cc1Cl (stereo not drawn),Potency,[1],inactive
same,Potency,[10],inactive
same,Potency,[3],inactive
same,Potency,[5],inactive
same,Potency,[6],inactive
same,Potency,[7],inactive
same,outcome,[8],inactive
same,Potency,[9],inactive
CC(C)CC(=O)OCc1ccccc1,Potency,[1],inactive
same,Potency,[10],inactive
same,Potency,[3],inactive
same,Potency,[5],inactive
same,Potency,[6],inactive
same,Potency,[7],inactive
same,outcome,[8],inactive
O=C(O)C(=O)Cc1c[nH]c2ccccc12,Potency,[1],inactive
same,outcome,[2],inactive
same,Potency,[3],inactive
same,Potency,[4],inactive
same,Potency,[5],inactive
same,Potency,[6],27.3 µM (active)
same,Potency,[7],inactive
same,outcome,[8],inactive
same,Potency,[9],inactive
CCOc1ccc2nc(N)sc2c1,Potency,[1],inactive
same,Potency,[10],2.15 µM (active)
same,Potency,[3],inactive
same,Potency,[5],inactive
same,Potency,[6],48.2 µM (active)
same,Potency,[7],inactive
same,outcome,[8],inactive
same,Potency,[9],inactive
O=C(Cl)c1cccc([N+](=O)[O-])c1,Potency,[1],inactive
same,outcome,[2],inactive
same,Potency,[3],inactive
same,Potency,[4],inactive
same,Potency,[5],inactive
same,Potency,[6],inactive
same,outcome,[8],inactive
same,Potency,[9],inactive
CNCCC(Oc1ccccc1OC)c1ccccc1 (stereo not drawn),Potency,[1],inactive
same,outcome,[2],inactive
same,Potency,[3],inactive
same,Potency,[5],inactive
same,Potency,[6],inactive
same,Potency,[7],inactive
same,outcome,[8],inactive
same,Potency,[9],inactive
Cc1cc(S(=O)(=O)O)c(N)cc1Cl,Potency,[1],inactive
same,outcome,[2],inactive
same,Potency,[3],inactive
same,Potency,[4],inactive
same,Potency,[5],inactive
same,Potency,[7],inactive
same,outcome,[8],inactive
Cc1cc2nc(N)sc2cc1C,Potency,[1],inactive
same,outcome,[2],inactive
same,Potency,[3],inactive
same,Potency,[4],inactive
same,Potency,[5],inactive
same,Potency,[6],inactive
same,Potency,[7],inactive
same,outcome,[8],inactive
same,Potency,[9],inactive
O=C1CCC(C2CCCCC2)CC1,Potency,[1],inactive
same,Potency,[10],inactive
same,Potency,[3],inactive
same,Potency,[7],inactive
same,outcome,[8],inactive
same,Potency,[9],inactive
NC1=NCC2c3ccccc3Cc3ccccc3N12 (stereo not drawn),Potency,[1],inactive
same,Potency,[10],inactive
same,outcome,[8],inactive
same,Potency,[9],inactive
OC[C@H]1O[C@@H](O[C@H]2[C@H](O)[C@@H](O)[C@H](O)O[C@@H]2CO)[C@H](O)[C@@H](O)[C@H]1O,Potency,[1],inactive
same,outcome,[2],inactive
same,Potency,[3],inactive
same,Potency,[5],inactive
same,Potency,[6],inactive
same,Potency,[7],inactive
same,outcome,[8],inactive
same,Potency,[9],inactive
CC(C)OC(C)C,Potency,[1],inactive
same,Potency,[10],inactive
same,Potency,[3],inactive
same,Potency,[5],inactive
same,Potency,[7],inactive
same,outcome,[8],inactive
same,Potency,[9],inactive
NC(Cc1ccc(F)cc1)C(=O)O (stereo not drawn),"activity change, negative = cytotoxicity",[1],-2.35% [at 8.47 µM]
same,"viability change, negative = cytotoxic",[2],2.78% [at 8.47 µM]
same,activation,[3],0.33% [at 7.08 µM]
same,"ratio activity, negative = inhibition",[4],6.5% [at 5.95 µM]
same,"activity change, negative = cytotoxicity",[5],-1.09% [at 5.95 µM]
same,activation,[6],-7.28% [at 8.36 µM]
same,"viability change, negative = cytotoxic",[7],-1.52% [at 8.36 µM]
CC(=O)OC(C)OC(C)=O,Potency,[1],inactive
same,Potency,[10],inactive
same,Potency,[3],inactive
same,Potency,[5],inactive
same,Potency,[6],inactive
same,Potency,[7],inactive
same,outcome,[8],inactive
CN1CCN(c2c(F)cc3c(=O)c(C(=O)O)cn4c3c2SCC4)CC1,Potency,[1],inactive
same,outcome,[2],inactive
same,Potency,[3],inactive
same,Potency,[5],inactive
same,Potency,[6],inactive
same,Potency,[7],inactive
same,outcome,[8],inactive
same,Potency,[9],inactive
C=CCCCCCCCCO,Potency,[1],inactive
same,Potency,[10],inactive
same,Potency,[3],inactive
same,Potency,[5],inactive
same,Potency,[6],inactive
same,Potency,[7],inactive
same,outcome,[8],inactive
same,Potency,[9],inactive
FC(F)(F)C(F)(F)C(F)(F)C(F)(F)C(F)(F)C(F)(F)C(F)(F)C(F)(F)Br,Potency,[1],inactive
same,Potency,[10],inactive
same,Potency,[3],inactive
same,Potency,[5],inactive
same,Potency,[6],inactive
same,Potency,[7],inactive
same,outcome,[8],inactive
same,Potency,[9],inactive
CCOC(=O)CS,Potency,[1],inactive
same,Potency,[10],inactive
same,Potency,[3],inactive
same,Potency,[5],inactive
same,Potency,[6],inactive
same,Potency,[7],inactive
same,outcome,[8],inactive
same,Potency,[9],inactive
